Some structures have more than one record in an assay (separate samples or runs), and their calls can disagree. Calls of active or inactive are those of the source. Rule for the calls: active = hit-call score of the fitted dose curve at least 0.9, where 1 is the maximum; inactive = score below 0.9.
Assay: BSK_BE3C_SRB: Viability Assessment in the BioMAP Diversity Plus: BE3C Assay (AID 2283028);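 for AC50: fitted both ways so AC50 may mark signal gain or loss versus DMSO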
Details: primary human bronchial epithelial cells
Experimental: BSK_BE3C is a cell-based, multiplexed-readout assay that uses bronchial epithelial cell, a human lung primary cell, with measurements taken at 24 hours after chemical dosing in a 96-well plate.BSK_BE3C_SRB is an assay component measured in the BSK_BE3C assay. It measures 0.1% sulforhodamine related to cell death using Sulforhodamine staining technology.Data from the assay component BSK_BE3C_SRB was analyzed into 1 assay endpoint. This assay endpoint, BSK_BE3C_SRB, was analyzed with bidirectional fitting relative to DMSO as the negative control and baseline of activity. Using a type of viability reporter, gain or loss-of-signal activity can be used to understand changes in the signaling. Furthermore, this assay endpoint can be referred to as a primary readout, because this assay has produced multiple assay endpoints where this one serves a signaling function. To generalize the intended target to other relatable targets, this assay endpoint is annotated to the cell morphology intended target family, where the subfamily is cell conformation.
The levels of cell surface (or secreted, indicated by the prefix "s") biomarker endpoints were measured by ELISA. Overt cytotoxicity to cells in confluent adherent cultures (all systems other than the BT system) was assessed by measuring total protein levels using sulforhodamine B (SRB) staining in parallel cultures at the time of biomarker measurements, indicated as SRB endpoints. For proliferation assays for adherent cell types, individual cell types are cultured at sub-confluence and relative cell numbers quantified by SRB staining at time points optimized for each system (48 h: 3C and CASM3C systems; 72 h: BT and HDF3CGF systems; 96 h: SAg system). SRB was performed by staining cells with 0.1% SRB after fixation with 10% TCA and reading wells at 560 nm.Viability and proliferation of PBMC (T cells) was quantified by Alamar Blue reduction for the SAg and BT systems. For PBMC viability (referred to as PBMC Cytotoxicity within the assay endpoint names), cells were plated (75,000/well in a 96-well plate) and then chemical samples added for 1 h before addition of activators, SEB and TSST-1 (20 ng/mL final concentration each). Cells were incubated for 90 h. Then, Alamar Blue (20 uL/well) (Invitrogen, Cat DAL1100) was added for 6 h, and the plates were read with a fluorescence microplate reader at 546/580 nm (excitation/emission). For PBMC proliferation, cells were plated and activated as above but incubated for only 16 h prior to addition of Alamar Blue. Plates were read after 6 h.

SMILES | outcome | AC50
CCCCC(CC)COC(=O)c1ccccc1O (stereo unspecified) | inactive | 
CCOC(=O)c1ccccc1C(=C1C=C(Br)C(=O)C(Br)=C1)c1cc(Br)c(O)c(Br)c1 | inactive | 12.5 µM (active)
C=CC=CC=CCCCCC | inactive | 
CC(C)(c1cc(Br)c(OCCO)c(Br)c1)c1cc(Br)c(OCCO)c(Br)c1 | inactive | 
C/C=C\C/C=C/CCCCCCCCOC(C)=O | inactive | 
COc1ccc2nc(N)sc2c1 | inactive | 
CC1OC1C1CCC2(C)OC2C1 (stereo unspecified) | inactive | 
O=C(Nc1ccccc1SSc1ccccc1NC(=O)c1ccccc1)c1ccccc1 | inactive | 
CO[Si](OC)(OC)c1ccccc1 | inactive | 
CC(C)C(=O)C(C)C | inactive | 
C=CC(=O)OCC(Br)CBr (stereo unspecified) | inactive | 
c1ccc2c(c1)ccc1cc3c(ccc4ccccc43)cc12 | inactive | 
CCCCC(CC)COCC1CO1 (stereo unspecified) | inactive | 
C=C[Si](OC(C)=O)(OC(C)=O)OC(C)=O | inactive | 
C=CCOCC(O)CCl (stereo unspecified) | inactive | 
S=C(NC1CCCCC1)NC1CCCCC1 | inactive | 
c1ccc2c(c1)ccc1ncccc12 | inactive | 
CCO[Si](CCCN=C=O)(OCC)OCC | inactive | 

SMILES | outcome | AC50
CCCCCCCCc1ccc(Nc2ccc(CCCCCCCC)cc2)cc1 | inactive | 
C#CC1(O)CC[C@H]2[C@@H]3CCC4=CCCC[C@@H]4[C@H]3CC[C@@]21C (stereo partly specified) |  | 29.9 µM (active)
O=c1c2ccccc2oc2ccccc12 | inactive | 
CN1C(=O)N(C)C(O)C1O (stereo unspecified) | inactive | 
C=CCOc1c(Br)cc(Br)cc1Br |  | 31.4 µM (active)
N#[N+]c1ccc2c(S(=O)(=O)[O-])cccc2c1O | inactive | 
O=Nc1ccc(O)cc1 | inactive | 
CCCCCCCCCCCCCCCC[N+](C)(C)CC |  | 5.12 µM (active)
c1ccc(-c2ccccn2)nc1 | inactive | 
CCOc1nc(F)cc2nc(S(=O)(=O)Nc3c(Cl)cccc3C(=O)OC)nn12 | inactive | 
CCO[Si](C)(OCC)OCC | inactive | 
O=C(Cl)c1cc(C(=O)Cl)cc(C(=O)Cl)c1 |  | 29.1 µM (active)
CCCCC/C=C\C/C=C\CCCCCCCC(=O)OC | inactive | 
O=C1CCCN1CCO | inactive | 
CCCCNc1ccc(NCCCC)c2c1C(=O)c1ccccc1C2=O | inactive | 
Nc1ccc(N)c(Cl)c1 | inactive | 
O=C(c1ccc(O)cc1)c1ccc(O)cc1O | inactive | 
